In PubChem BioAssay AID1159580 (chemical genetic matrix, 2015):
Values joined by “and” are separate entries in the source; they are usually repeats but may differ in a detail not shown here. Identical values can stand only once. Out of some 5,500 compounds screened, about 2,000 (36%) were called active. Inconclusive results (about 18%) are left out. Cut-off read from the data, not from the text of the source: active = normalized growth mostly below about 0.91 (no sharp cut-off); inconclusive = no clear call, values can overlap the other calls; inactive = mostly above about 0.92. Some of the results follow.

Experiment: chemical genetic growth profiling, strain panel (AID 1159580);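 note: tested at 20 µM; growth read once vehicle control cultures reached saturation at 30 °C; 1 = growth at the plate median or of vehicle wells; lower values mean less growth of the strain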
Settings: S. cerevisiae deletion strains, growth OD

Measured: normalized growth

C[C@]12C=CC(=O)C=C1CCC1C2CC[C@]2(C)C(=O)CCC12 (stereo partly drawn)
inactive: locus YAL021C, strain ccr4, hits give low values 0.97 | locus YAL026C, strain drs2, hits give low values 0.983 | locus YAL030W, strain snc1, hits give low values 0.976 | locus YBL061C, strain skt5, hits give low values 0.971 | locus YBR009C, strain hhf1, hits give low values 0.966 | locus YBR021W, strain FUR4, hits give low values 0.986 | locus YBR023C, strain chs3, hits give low values 0.979 | locus YBR171W, strain sec66, hits give low values 0.987 | locus YBR229C, strain ROT2, hits give low values 0.992 | locus YBR231C, strain swc5, hits give low values 0.982 | locus YBR279W, strain paf1, hits give low values 0.982 | locus YCL011C, strain gbp2, hits give low values 0.988 | locus YCL016C, strain dcc1, hits give low values 0.976 | locus YCL029C, strain bik1, hits give low values 0.992 | locus YCL061C, strain MRC1, hits give low values 0.972 | locus YCL069W, strain vba3, hits give low values 0.981 | locus YCR088W, strain abp1, hits give low values 0.98 | locus YDL005C, strain med2, hits give low values 0.977 | locus YDL035C, strain GPR1, hits give low values 1.03 | locus YDL040C, strain nat1, hits give low values 0.985 | locus YDL074C, strain BRE1, hits give low values 1.01 | locus YDL101C, strain DUN1, hits give low values 1.01 | locus YDL134C, strain PPH21, hits give low values 1.01 | locus YDL185W, strain tfp1, hits give low values 1 | locus YDL192W, strain arf1, hits give low values 0.981 | locus YDR001C, strain nth1, hits give low values 0.984 | locus YDR069C, strain doa4, hits give low values 0.978 | locus YDR101C, strain arx1, hits give low values 0.981 | locus YDR137W, strain rgp1, hits give low values 1.04 | locus YDR150W, strain NUM1, hits give low values 1.01 | locus YDR159W, strain sac3, hits give low values 0.928 | locus YDR162C, strain NBP2, hits give low values 1.03 | locus YDR195W, strain ref2 0.935 | locus YDR297W, strain sur2, hits give low values 0.972 | locus YDR318W, strain mcm21, hits give low values 0.992 | locus YDR334W, strain swr1, hits give low values 0.976 | locus YDR335W, strain msn5, hits give low values 0.988 | locus YDR388W, hits give low values 0.981 | locus YDR392W, strain spt3, hits give low values 0.877 | locus YDR502C, strain sam2, hits give low values 0.976 | locus YEL003W, strain gim4, hits give low values 0.988 | locus YEL037C, strain rad23, hits give low values 0.989 | locus YEL061C, strain CIN8 (second series), hits give low values 0.988 | locus YEL061C, strain CIN8, hits give low values 0.995 | locus YER015W, strain faa2, hits give low values 0.981 | locus YER016W, strain bim1, hits give low values 0.981 | locus YER110C, hits give low values 0.984 | locus YER111C, strain swi4, hits give low values 0.986 | locus YER155C, strain BEM2 (second series), hits give low values 0.949 | locus YER155C, strain BEM2, hits give low values 0.979 | locus YER167W, strain BCK2, hits give low values 0.986 | locus YFR010W, strain ubp6, hits give low values 0.988 | locus YGL078C, strain dbp3, hits give low values 0.986 | locus YGL086W, strain mad1, hits give low values 0.983 | locus YGL167C, strain pmr1, hits give low values 0.976 | locus YGL173C, strain kem1, hits give low values 0.98 | locus YGL227W, strain vid30, hits give low values 0.984 | locus YGL240W, strain doc1, hits give low values 0.926 | locus YGL248W, strain PDE1, hits give low values 0.995 | locus YGL253W, strain hxk2, hits give low values 0.987 | locus YGR078C, strain PAC10, hits give low values 1.02 | locus YGR135W, strain pre9, hits give low values 0.996 | locus YGR229C, strain SMI1, hits give low values 1.07 | locus YGR252W, strain gcn5, hits give low values 0.988 | locus YHR013C, strain ard1, hits give low values 0.951 | locus YHR027C, strain rpn1, hits give low values 0.99 | locus YHR030C, strain SLT2, hits give low values 1.01 and 0.976 | locus YHR079C, strain IRE1 (second series), hits give low values 0.987 | locus YHR079C, strain IRE1, hits give low values 0.978 | locus YHR094C, strain hxt1, hits give low values 0.981 | locus YHR129C, strain ARP1, hits give low values 1 | locus YHR142W, strain chs7, hits give low values 0.995 | locus YHR200W, strain rpn10, hits give low values 0.976 | locus YIL066C, strain RNR3, hits give low values 1.01 | locus YIL073C, strain SPO22, hits give low values 1.04 | locus YIL125W, strain kgd1, hits give low values 0.975 | locus YIR030C, strain dcg1, hits give low values 0.992 | locus YJL092W, strain hpr5, hits give low values 0.985 | locus YJL095W, strain BCK1 (second series), hits give low values 0.98 | locus YJL095W, strain BCK1, hits give low values 1 and 0.98 | locus YJL115W, strain asf1, hits give low values 0.977 | locus YJL129C, strain trk1, hits give low values 0.985 | locus YJL134W, strain LCB3, hits give low values 1.01 | locus YJL154C, strain vps35, hits give low values 0.998 | locus YJL164C, strain tpk1, hits give low values 0.976 | locus YJL166W, strain qcr8, hits give low values 0.957 | locus YJL168C, strain set2, hits give low values 0.978 | locus YJL187C, strain SWE1 (second series), hits give low values 1.02 | locus YJL187C, strain SWE1, hits give low values 0.979 | locus YJR043C, strain POL32, hits give low values 1.03 | locus YJR066W, strain TOR1, hits give low values 0.937 | locus YKL009W, strain mrt4, hits give low values 1 | locus YKL068W, hits give low values 1 | locus YKL085W, strain MDH1 (second series), hits give low values 0.993 | locus YKL085W, strain MDH1, hits give low values 0.993 | locus YKL160W, strain elf1, hits give low values 0.985 | locus YKR001C, strain vps1, hits give low values 0.986 | locus YKR026C, strain gcn3, hits give low values 0.962 | locus YKR091W, strain srl3, hits give low values 0.976 | locus YLL001W, strain dnm1, hits give low values 0.969 | locus YLL026W, hits give low values 0.981 | locus YLL041C, strain sdh2, hits give low values 0.981 | locus YLR027C, strain aat2, hits give low values 0.984 | locus YLR039C, strain RIC1, hits give low values 1.27 | locus YLR058C, strain SHM2, hits give low values 0.993 | locus YLR102C, strain apc9, hits give low values 0.997 | locus YLR113W, strain HOG1, hits give low values 0.966 | locus YLR221C, strain rsa3, hits give low values 0.977 | locus YLR258W, strain gsy2, hits give low values 0.973 | locus YLR262C, strain YPT6 (second series), hits give low values 1.05 | locus YLR262C, strain YPT6, hits give low values 1.23 | locus YLR268W, strain sec22, hits give low values 0.997 | locus YLR320W, strain mms22, hits give low values 0.946 | locus YLR330W, strain CHS5, hits give low values 1 | locus YLR342W, strain FKS1 (second series), hits give low values 0.958 | locus YLR342W, strain FKS1, hits give low values 0.976 | locus YLR357W, strain rsc2, hits give low values 1.01 | locus YLR370C, strain arc18, hits give low values 0.977 | locus YLR371W, strain rom2, hits give low values 0.993 | locus YLR384C, strain iki3, hits give low values 0.983 | locus YLR418C, strain cdc73, hits give low values 0.968 | locus YML016C, strain PPZ1, hits give low values 0.994 | locus YML032C, strain rad52, hits give low values 0.996 | locus YML120C, strain ndi1, hits give low values 0.983 | locus YML124C, strain tub3, hits give low values 0.982 | locus YMR058W, strain fet3, hits give low values 0.979 | locus YMR078C, strain ctf18, hits give low values 0.974 | locus YMR125W, strain sto1, hits give low values 0.997 | locus YMR129W, hits give low values 0.991 | locus YMR205C, strain PFK2, hits give low values 0.963 | locus YMR223W, strain ubp8, hits give low values 0.98 | locus YMR231W, strain pep5, hits give low values 0.986 | locus YMR263W, strain SAP30, hits give low values 0.99 | locus YMR307W, strain GAS1, hits give low values 1.16 | locus YNL067W, strain RPL9B, hits give low values 1.02 | locus YNL071W, strain lat1, hits give low values 0.977 | locus YNL128W, strain TEP1, hits give low values 1.02 | locus YNL153C, strain GIM3, hits give low values 1.01 | locus YNL183C, strain NPR1, hits give low values 0.897 | locus YNL209W, strain ssb2, hits give low values 0.985 | locus YNL233W, strain BNI4, hits give low values 0.994 | locus YNL248C, strain rpa49, hits give low values 0.991 | locus YNL250W, strain rad50, hits give low values 0.99 | locus YNL271C, strain bni1, hits give low values 0.989 | locus YNL298W, strain CLA4, hits give low values 0.981 | locus YNL307C, strain MCK1, hits give low values 0.982 | locus YNL322C, strain KRE1 (second series), hits give low values 0.978 | locus YNR049C, strain mso1, hits give low values 0.983 | locus YNR052C, strain pop2, hits give low values 0.989 | locus YOL006C, strain TOP1, hits give low values 0.98 | locus YOL012C, strain htz1 1.46 | locus YOL147C, strain pex11, hits give low values 0.997 | locus YOR001W, strain rrp6, hits give low values 0.98 | locus YOR061W, strain CKA2, hits give low values 0.996 | locus YOR069W, strain VPS5, hits give low values 0.998 | locus YOR070C, strain gyp1, hits give low values 0.989 | locus YOR080W, strain dia2, hits give low values 0.972 | locus YOR083W, strain WHI5, hits give low values 0.983 | locus YOR106W, strain vam3, hits give low values 0.982 | locus YOR136W, strain idh2, hits give low values 0.987 | locus YOR144C, strain elg1, hits give low values 0.977 | locus YOR184W, strain ser1, hits give low values 0.985 | locus YOR231W, strain MKK1, hits give low values 0.98 | locus YOR265W, strain rbl2, hits give low values 0.983 | locus YOR270C, strain vph1, hits give low values 0.941 | locus YOR290C, strain snf2, hits give low values 0.943 | locus YOR316C, strain cot1, hits give low values 0.984 | locus YPL051W, strain arl3, hits give low values 0.998 | locus YPL055C, strain LGE1, hits give low values 1.02 | locus YPL078C, strain atp4, hits give low values 0.989 | locus YPL106C, strain sse1, hits give low values 0.958 | locus YPL240C, strain hsp82, hits give low values 0.965 | locus YPL256C, strain CLN2, hits give low values 0.98 | locus YPR119W, strain clb2, hits give low values 0.975 | locus YPR141C, strain kar3, hits give low values 0.982 | locus YPR163C, strain tif3, hits give low values 0.992 | locus YPR167C, strain met16, hits give low values 0.981 | strain wtn01, hits give low values 0.99
